# Measurements reported in ChEMBL document CHEMBL1961873, “Compounds: GSK PKIS; Assays: Nanosyn kinase panel” (2012).
# What was measured:
# [1] = molecular target: Sphingosine kinase 1 (Homo sapiens) (UniProt Q9NYA1); conditions: at 1 µM;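 also: mean SPHK1 inhibition value reported from the GSK PKIS kinase panel screen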
# [2] = molecular target: T1, Sphingosine kinase 2 (Homo sapiens) (UniProt Q9NRA0); conditions: at 0.1 µM
# T1 sequence (whole entry): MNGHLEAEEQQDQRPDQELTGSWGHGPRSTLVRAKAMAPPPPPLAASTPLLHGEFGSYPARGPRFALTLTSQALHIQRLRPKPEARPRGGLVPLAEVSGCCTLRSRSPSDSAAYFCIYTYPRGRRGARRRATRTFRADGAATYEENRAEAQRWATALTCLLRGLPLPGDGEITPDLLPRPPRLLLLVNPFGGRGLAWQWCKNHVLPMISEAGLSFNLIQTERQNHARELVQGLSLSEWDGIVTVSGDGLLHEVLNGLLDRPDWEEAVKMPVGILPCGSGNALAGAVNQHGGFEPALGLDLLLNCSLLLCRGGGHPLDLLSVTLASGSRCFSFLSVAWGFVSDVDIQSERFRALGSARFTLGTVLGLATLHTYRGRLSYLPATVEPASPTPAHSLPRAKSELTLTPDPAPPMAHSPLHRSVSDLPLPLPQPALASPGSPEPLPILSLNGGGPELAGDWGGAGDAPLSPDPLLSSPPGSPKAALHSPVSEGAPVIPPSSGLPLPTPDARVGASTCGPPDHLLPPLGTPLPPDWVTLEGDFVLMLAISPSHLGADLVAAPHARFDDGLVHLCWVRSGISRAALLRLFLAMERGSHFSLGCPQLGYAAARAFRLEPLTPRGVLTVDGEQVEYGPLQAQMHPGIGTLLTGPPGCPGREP
# [3] = molecular target: T1, Sphingosine kinase 2 (Homo sapiens); conditions: at 1 µM
# [4] = molecular target: Casein kinase II subunit alpha (Homo sapiens) (UniProt P68400); conditions: at 0.1 µM
# Sequence of Casein kinase II subunit alpha (Homo sapiens) (P68400 whole entry, looked up): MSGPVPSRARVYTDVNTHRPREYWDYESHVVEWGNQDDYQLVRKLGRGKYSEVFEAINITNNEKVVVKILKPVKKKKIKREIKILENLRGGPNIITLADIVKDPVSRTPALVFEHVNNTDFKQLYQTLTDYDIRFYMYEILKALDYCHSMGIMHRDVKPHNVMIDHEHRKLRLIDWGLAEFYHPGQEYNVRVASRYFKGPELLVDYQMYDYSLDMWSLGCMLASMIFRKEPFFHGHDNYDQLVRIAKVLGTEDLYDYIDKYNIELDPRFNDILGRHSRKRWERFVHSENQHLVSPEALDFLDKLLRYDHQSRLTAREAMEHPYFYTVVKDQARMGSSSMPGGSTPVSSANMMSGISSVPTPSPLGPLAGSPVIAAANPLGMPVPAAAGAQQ
# [5] = molecular target: Casein kinase II subunit alpha (Homo sapiens) (UniProt P68400); conditions: at 1 µM
# [6] = molecular target: T2, Inhibitor of nuclear factor kappa-B kinase subunit alpha (Homo sapiens) (UniProt O15111); conditions: at 0.1 µM
# T2 sequence (whole entry): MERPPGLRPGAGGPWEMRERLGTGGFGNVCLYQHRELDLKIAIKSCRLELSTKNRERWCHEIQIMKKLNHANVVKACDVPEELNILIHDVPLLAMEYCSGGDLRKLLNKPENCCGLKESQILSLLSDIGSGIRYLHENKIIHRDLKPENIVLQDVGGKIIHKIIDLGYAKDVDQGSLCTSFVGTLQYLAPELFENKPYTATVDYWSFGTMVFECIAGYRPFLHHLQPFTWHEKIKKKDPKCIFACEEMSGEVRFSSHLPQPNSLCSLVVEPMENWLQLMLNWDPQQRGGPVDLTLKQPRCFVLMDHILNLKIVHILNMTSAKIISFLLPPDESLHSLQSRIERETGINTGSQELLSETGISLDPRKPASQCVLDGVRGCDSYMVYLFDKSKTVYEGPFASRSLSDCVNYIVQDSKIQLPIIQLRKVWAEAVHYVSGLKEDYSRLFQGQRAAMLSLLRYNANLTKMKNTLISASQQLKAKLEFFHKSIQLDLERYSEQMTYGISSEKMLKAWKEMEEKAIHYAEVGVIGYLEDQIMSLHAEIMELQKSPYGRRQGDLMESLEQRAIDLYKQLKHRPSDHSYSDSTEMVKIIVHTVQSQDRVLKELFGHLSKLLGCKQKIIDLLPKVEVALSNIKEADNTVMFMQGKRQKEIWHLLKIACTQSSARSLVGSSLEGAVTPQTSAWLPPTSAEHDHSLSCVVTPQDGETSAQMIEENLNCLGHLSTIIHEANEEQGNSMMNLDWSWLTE
# [7] = molecular target: T2, Inhibitor of nuclear factor kappa-B kinase subunit alpha (Homo sapiens); conditions: at 1 µM
# [8] = molecular target: T3, Inhibitor of nuclear factor kappa-B kinase subunit beta (Homo sapiens) (UniProt O14920); conditions: at 0.1 µM
# T3 sequence (whole entry): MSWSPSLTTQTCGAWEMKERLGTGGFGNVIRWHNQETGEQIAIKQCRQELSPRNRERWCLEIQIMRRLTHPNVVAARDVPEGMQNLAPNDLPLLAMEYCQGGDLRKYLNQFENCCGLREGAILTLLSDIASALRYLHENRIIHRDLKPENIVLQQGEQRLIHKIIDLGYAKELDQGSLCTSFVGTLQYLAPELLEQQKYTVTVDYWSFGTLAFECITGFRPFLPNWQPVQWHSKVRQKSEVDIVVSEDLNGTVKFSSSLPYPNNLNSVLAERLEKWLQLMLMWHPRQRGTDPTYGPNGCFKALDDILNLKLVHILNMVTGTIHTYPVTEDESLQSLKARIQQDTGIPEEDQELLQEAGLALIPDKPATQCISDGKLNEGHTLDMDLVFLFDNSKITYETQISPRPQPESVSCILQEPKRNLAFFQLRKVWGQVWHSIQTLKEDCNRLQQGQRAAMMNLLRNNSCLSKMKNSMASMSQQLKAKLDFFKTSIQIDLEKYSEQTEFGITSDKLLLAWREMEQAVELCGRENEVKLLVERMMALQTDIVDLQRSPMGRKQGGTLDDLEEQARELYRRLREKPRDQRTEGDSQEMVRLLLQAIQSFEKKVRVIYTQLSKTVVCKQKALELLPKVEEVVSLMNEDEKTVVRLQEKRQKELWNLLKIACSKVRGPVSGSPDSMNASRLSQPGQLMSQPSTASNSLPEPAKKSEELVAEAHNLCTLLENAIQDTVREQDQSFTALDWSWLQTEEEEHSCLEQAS
# [9] = molecular target: T3, Inhibitor of nuclear factor kappa-B kinase subunit beta (Homo sapiens); conditions: at 1 µM
# [10] = molecular target: T4, Inhibitor of nuclear factor kappa-B kinase subunit epsilon (Homo sapiens) (UniProt Q14164); conditions: at 0.1 µM
# T4 sequence (whole entry): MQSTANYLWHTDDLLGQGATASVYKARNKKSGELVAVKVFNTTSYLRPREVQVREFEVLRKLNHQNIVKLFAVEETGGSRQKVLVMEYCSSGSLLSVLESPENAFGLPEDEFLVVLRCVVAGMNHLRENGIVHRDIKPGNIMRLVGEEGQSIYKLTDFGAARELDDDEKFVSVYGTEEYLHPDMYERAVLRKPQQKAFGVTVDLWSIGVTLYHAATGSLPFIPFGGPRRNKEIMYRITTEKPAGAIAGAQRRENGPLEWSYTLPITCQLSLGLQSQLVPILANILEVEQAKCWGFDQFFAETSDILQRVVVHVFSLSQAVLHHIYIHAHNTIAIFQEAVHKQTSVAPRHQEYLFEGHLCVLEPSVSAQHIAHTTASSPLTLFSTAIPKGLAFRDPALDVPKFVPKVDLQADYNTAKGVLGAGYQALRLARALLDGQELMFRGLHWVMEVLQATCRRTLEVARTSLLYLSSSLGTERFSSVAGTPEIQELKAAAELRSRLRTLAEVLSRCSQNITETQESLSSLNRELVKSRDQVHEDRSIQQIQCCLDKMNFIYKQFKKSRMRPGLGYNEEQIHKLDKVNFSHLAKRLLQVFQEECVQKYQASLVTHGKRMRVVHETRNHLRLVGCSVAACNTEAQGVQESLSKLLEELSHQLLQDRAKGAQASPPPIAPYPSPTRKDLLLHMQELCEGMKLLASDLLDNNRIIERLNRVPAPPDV
# [11] = molecular target: T4, Inhibitor of nuclear factor kappa-B kinase subunit epsilon (Homo sapiens); conditions: at 1 µM
# [12] = molecular target: T5, Serine/threonine-protein kinase Nek1 (Homo sapiens) (UniProt Q96PY6); conditions: at 0.1 µM
# T5 sequence (whole entry): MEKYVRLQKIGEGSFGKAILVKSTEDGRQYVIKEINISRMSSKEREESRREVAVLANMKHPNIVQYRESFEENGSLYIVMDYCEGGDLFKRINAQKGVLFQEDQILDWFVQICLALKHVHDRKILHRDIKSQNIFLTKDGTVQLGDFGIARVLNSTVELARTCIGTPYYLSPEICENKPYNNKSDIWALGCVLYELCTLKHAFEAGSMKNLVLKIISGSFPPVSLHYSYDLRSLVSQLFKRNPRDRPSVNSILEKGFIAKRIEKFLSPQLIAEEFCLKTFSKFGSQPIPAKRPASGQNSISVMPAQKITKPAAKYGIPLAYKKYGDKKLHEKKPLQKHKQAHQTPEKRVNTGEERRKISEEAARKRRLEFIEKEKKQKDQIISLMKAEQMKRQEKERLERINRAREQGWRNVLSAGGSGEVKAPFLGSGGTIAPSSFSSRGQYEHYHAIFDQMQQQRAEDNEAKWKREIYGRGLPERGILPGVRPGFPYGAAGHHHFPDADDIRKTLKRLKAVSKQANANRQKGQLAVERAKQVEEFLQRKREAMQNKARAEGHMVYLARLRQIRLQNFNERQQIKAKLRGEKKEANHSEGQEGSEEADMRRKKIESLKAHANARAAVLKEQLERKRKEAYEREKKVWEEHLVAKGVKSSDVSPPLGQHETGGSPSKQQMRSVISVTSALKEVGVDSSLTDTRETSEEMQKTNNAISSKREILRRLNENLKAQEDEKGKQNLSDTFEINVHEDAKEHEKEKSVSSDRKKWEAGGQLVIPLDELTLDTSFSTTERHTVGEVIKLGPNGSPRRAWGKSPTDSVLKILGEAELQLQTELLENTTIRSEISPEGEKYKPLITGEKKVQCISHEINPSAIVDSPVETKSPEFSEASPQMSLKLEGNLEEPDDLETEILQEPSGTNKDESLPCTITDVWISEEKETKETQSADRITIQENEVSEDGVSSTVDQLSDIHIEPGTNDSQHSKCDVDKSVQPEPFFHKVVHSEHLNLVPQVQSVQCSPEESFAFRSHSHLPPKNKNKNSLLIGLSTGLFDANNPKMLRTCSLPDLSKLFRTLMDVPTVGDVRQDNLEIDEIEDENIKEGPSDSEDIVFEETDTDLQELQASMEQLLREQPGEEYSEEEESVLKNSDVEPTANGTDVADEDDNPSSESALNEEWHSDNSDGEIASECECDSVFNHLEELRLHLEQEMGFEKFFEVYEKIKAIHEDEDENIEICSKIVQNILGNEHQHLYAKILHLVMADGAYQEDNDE
# [13] = molecular target: T5, Serine/threonine-protein kinase Nek1 (Homo sapiens); conditions: at 1 µM
# [14] = molecular target: T6, Serine/threonine-protein kinase Nek2 (Homo sapiens) (UniProt P51955); conditions: at 0.1 µM
# T6 sequence (whole entry): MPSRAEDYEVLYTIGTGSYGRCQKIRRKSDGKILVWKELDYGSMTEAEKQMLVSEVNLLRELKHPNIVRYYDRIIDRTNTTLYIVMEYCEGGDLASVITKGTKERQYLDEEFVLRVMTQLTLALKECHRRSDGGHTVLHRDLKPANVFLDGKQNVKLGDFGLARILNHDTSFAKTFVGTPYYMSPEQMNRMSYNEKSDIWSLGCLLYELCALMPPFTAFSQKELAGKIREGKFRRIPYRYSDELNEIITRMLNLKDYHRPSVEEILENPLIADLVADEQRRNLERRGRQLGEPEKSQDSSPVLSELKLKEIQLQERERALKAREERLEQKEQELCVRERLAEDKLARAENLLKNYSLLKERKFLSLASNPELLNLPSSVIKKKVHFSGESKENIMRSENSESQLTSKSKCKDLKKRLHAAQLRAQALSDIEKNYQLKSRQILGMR
# [15] = molecular target: T6, Serine/threonine-protein kinase Nek2 (Homo sapiens); conditions: at 1 µM
# [16] = molecular target: Serine/threonine-protein kinase Nek6 (Homo sapiens) (UniProt Q9HC98); conditions: at 0.1 µM
# Sequence of Serine/threonine-protein kinase Nek6 (Homo sapiens) (Q9HC98 whole entry): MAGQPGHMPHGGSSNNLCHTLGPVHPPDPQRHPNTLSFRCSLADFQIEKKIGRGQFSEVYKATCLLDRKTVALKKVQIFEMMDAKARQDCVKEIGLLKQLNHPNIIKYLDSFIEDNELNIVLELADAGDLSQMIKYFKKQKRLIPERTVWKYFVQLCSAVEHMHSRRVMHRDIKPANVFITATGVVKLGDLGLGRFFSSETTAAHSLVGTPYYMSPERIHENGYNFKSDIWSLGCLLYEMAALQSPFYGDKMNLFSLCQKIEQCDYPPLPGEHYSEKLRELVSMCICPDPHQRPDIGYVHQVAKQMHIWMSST
# [17] = molecular target: Serine/threonine-protein kinase Nek6 (Homo sapiens) (UniProt Q9HC98); conditions: at 1 µM
# [18] = molecular target: Serine/threonine-protein kinase Nek7 (Homo sapiens) (UniProt Q8TDX7); conditions: at 0.1 µM
# Sequence of Serine/threonine-protein kinase Nek7 (Homo sapiens) (Q8TDX7 whole entry, looked up): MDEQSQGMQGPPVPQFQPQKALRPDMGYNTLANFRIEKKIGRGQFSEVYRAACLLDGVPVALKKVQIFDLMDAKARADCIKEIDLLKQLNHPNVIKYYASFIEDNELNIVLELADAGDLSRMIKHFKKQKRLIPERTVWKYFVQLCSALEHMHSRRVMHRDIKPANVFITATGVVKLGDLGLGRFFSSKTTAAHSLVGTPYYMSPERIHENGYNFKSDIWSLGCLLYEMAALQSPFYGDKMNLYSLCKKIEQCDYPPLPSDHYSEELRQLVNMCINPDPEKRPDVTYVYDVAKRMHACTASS
# [19] = molecular target: Serine/threonine-protein kinase Nek7 (Homo sapiens) (UniProt Q8TDX7); conditions: at 1 µM
# [20] = molecular target: T7, Serine/threonine-protein kinase Nek9 (Homo sapiens) (UniProt Q8TD19); conditions: at 0.1 µM;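 also: reported value is the mean percent inhibition of NEK9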
# T7 sequence (whole entry): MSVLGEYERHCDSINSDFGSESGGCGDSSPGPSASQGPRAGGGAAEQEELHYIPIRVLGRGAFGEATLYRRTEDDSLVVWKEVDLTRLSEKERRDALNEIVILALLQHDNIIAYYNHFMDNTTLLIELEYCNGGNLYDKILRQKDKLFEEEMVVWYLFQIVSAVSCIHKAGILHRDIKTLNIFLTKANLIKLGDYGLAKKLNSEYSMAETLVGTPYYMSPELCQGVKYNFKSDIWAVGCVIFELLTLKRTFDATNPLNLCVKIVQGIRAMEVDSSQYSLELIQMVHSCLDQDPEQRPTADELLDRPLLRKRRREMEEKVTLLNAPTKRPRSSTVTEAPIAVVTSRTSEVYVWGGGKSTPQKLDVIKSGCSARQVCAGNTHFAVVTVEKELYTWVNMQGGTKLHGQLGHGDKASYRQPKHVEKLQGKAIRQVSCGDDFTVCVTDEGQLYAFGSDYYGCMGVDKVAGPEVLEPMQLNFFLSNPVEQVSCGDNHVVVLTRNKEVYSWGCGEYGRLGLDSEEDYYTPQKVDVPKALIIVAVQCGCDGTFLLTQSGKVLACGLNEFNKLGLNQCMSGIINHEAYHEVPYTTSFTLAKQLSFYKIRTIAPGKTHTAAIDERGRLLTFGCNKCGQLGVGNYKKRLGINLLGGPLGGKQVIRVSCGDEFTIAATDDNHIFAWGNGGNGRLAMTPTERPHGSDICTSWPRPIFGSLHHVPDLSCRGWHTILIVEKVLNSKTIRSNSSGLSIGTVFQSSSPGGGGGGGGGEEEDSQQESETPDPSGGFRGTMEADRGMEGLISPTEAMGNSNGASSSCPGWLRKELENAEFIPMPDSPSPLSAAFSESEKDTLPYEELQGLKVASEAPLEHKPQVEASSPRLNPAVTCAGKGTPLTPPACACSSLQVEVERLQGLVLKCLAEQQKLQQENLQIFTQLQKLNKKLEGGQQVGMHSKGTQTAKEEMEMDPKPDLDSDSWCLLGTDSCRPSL
# Sequence of Sphingosine kinase 1 (Homo sapiens) (Q9NYA1 whole entry): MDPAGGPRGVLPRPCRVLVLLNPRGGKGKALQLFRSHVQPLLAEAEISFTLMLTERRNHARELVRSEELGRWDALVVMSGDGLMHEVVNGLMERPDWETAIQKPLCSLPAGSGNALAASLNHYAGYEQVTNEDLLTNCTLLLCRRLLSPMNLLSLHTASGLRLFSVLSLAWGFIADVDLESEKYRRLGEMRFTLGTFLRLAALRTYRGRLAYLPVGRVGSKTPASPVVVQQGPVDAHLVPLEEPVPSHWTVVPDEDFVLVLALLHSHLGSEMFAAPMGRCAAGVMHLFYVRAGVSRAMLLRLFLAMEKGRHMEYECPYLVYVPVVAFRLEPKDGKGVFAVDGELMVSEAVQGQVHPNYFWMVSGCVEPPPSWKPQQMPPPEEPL
Structure (SMILES),inhibition [1],inhibition [2],inhibition [3],inhibition [4],inhibition [5],inhibition [6],inhibition [7],inhibition [8],inhibition [9],inhibition [10],inhibition [11],inhibition [12],inhibition [13],inhibition [14],inhibition [15],inhibition [16],inhibition [17],inhibition [18],inhibition [19],inhibition [20]
CS(=O)(=O)CCNCc1nc(-c2ccc3ncnc(Nc4ccc(F)c(Cl)c4)c3c2)cs1,0.42%,0.49%,-0.93%,1.14%,5.94%,-4.65%,-4.39%,-0.32%,1.99%,1.53%,2.88%,-0.13%,1.85%,2.32%,2.06%,3.94%,4.01%,-1.48%,1.7%,0.58%
CN1CCC(C(=O)Nc2n[nH]c3nnc(-c4ccccc4)cc23)CC1,-3.46%,-0.94%,-2.16%,6.73%,12.2%,6.86%,1.13%,11.4%,12.4%,7.37%,6.54%,2.01%,4.86%,5.31%,4.22%,2.59%,0.5%,5.74%,4.97%,12.7%
